Bioassay records: PubChem, National Center for Advancing Translational Sciences (NCATS)
Pf growth 96h: inhibits malaria parasite growth, 96 h. P. falciparum luciferase reporter growth, 96 h. Potency, µM (top dose mostly 28.7 µM), without a hit: top-dose activity change, negative = inhibition, hits mostly inhibitors. 320,000 compounds, 6.9% hits; note: potency is the fitted concentration of half-maximal effect; % is set by controls: 0 for no effect and ±100 for the full control effect
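Compounds incubated with erythrocytes infected by luciferase-expressing P. falciparum (2% hematocrit, 0.05% parasitemia final) for 96 hours, 37 C in 5% CO2. Growth inhibition scored as decreased luciferase luminescence.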
HCV inhibitor: HCV inhibition | AID 651820 | Potency, µM (titrated, usually from 41.8 µM), for the others: at the top dose activity change, negative = inhibition, hits mostly inhibitors | 340,000 compounds, 3.4% hits | Huh7.5.1 HCVcc-Cre infection, luciferase reporter, 44 h; note: potency is the fitted concentration of half-maximal effect; % is set by controls: 0 for no effect and ±100 for the full control effect
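Luciferase read-out (15 sec integration) after a 15 min room-temperature substrate step quantifies HCVcc-Cre infection. Cells, 1,000 per well, had compound added 4 h post-plating, then virus at ~0.5 moi, and were cultured 44 h.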
Shiga toxin inh: inhibitors of Shiga toxin in Vero cells; Vero cells, Shiga toxin protein synthesis inhibition reporter; inhibition, % at 38.7 µM; 290,000 compounds, 9.2% hits; AID 2315; in the data active = inhibition mostly above about 28%, no sharp cut-off; inactive = mostly below about 43%; note: 0% is about no effect
Pf growth 48h: inhibits P. falciparum growth in the first generation, 48 h | P. falciparum luciferase growth in erythrocytes, 48 h | Potency, µM (highest dose often 28.7 µM), inactives show top-dose activity change, negative = inhibition, most hits filed as inhibitors | 310,000 compounds, 5.9% hits | AID 504832; note: potency is the fitted concentration of half-maximal effect; % is set by controls: 0 for no effect and ±100 for the full control effect
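Erythrocytes infected with P. falciparum carrying an integrated firefly luciferase reporter (2% hematocrit, 0.1% parasitemia final) were exposed to compounds in RPMI 1640 with 0.5% Albumax at 37 C, 5% CO2. Growth inhibition was scored as reduced luminescence.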
AMA1 RON2 block: disrupts binding of P. falciparum AMA1 to RON2; AlphaScreen AMA1-biotinylated RON2 peptide binding; Potency, µM (series often up to 58.2 µM), for inactives: top-dose activity change, negative = inhibition, actives largely listed as inhibitors; 360,000 compounds, 0.2% hits; AID 720542;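 note: potency is the fitted concentration of half-maximal effect; 0% = vehicle wells and -100% = peptide control; nearly all actives have a fitted effect of over 45% in size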
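AMA1 (3D7) with his tag at 25 nM final met compounds first, then biotinylated RON2 peptide at 25 nM; detection used donor plus acceptor beads, 10 µg/mL apiece, read by AlphaScreen after 30 min at room temperature.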
CHX counter: affects cycloheximide protein synthesis inhibition readout, counter-screen; cell reporter, cycloheximide protein synthesis inhibition counterscreen; max response, %; 300,000 compounds, 12% hits; AID 2314; in the data active = max response mostly above about 13%, no sharp cut-off; inactive = mostly below about 14%; note: read at 38.3 µM for the half of the compounds with a filed dose; 0% is about no effect
The depositor's hits bear a star; i = inactive; u = inconclusive; x = no result shown; [ ] = remark or other dose. Rows were chosen to be rich in hits. Some 21% of all compounds tested hit in one or more screens of this group. Unless noted, calls come from the whole dose curve; as a rule, active = well fitted curve in the direction sought with a large enough effect; inconclusive = small, poorly fitted or top-dose-only effect, or another doubt; inactive = no such curve, though single readings can be large; an effect the other way counts as inactive or inconclusive.

SMILES	Pf growth 96h	HCV inhibitor	Shiga toxin inh	Pf growth 48h	AMA1 RON2 block	CHX counter
NC(=S)N/N=C/c1ccc(-c2cc(Cl)ccc2Cl)o1	4.65µM*	u	-8.0	x	51.9%	-2.9
CN1CCN(c2nc(-c3cccnc3)nc3scc(-c4ccccc4)c23)CC1	u	-9.3%	64.2	u	-19.3%	-0.3
Cc1ccc(S(=O)(=O)N2CCCc3ccccc32)cc1C	184.0%	4.7%	22.8*	8.1%	5.2%	16.7*
Cc1cccn2c(=O)c(/C=C(\C#N)C(N)=O)c(Oc3ccccc3)nc12	-24.8%	-2.2%	-13.9	u	4.3%	-2.4
Cc1ccc(C(CC(=O)O)NC(=O)c2ccc(S(=O)(=O)N3CC(C)OC(C)C3)cc2)cc1 (stereo unspecified)	9.0%	-1.8%	x	-7.7%	-0.4%	x
CCOC(=O)[C@]12CCC=C1N(Cc1ccc3c(c1)OCO3)C(=O)[C@H](CC(=O)N1CCN(C(=O)c3ccco3)CC1)C2	x	x	x	x	1.1%	x
COc1cc(OC)cc(C(=O)NCCCNC(=O)c2ccccn2)c1	11.7µM*	3.6%	-9.1	0.4%	22.4%	2.0
O=C(CS(=O)(=O)c1ccccc1)N1CCCCCC1	27.5%	-5.3%	52.6*	38.3%	9.0%	17.3*
Cc1nc(CCNC(=O)CC2C(=O)NCCN2CC(C)C)nc2c1CCC2 (stereo unspecified)	u	14.9%	-3.5	-9.0%	17.6%	-2.9
O=C(Nc1cccc(-c2ccc(F)cc2)c1)C1CCCN(C(=O)c2cscn2)C1 (stereo unspecified)	-13.6%	u	-4.8	3.4%	-7.4%	-4.8
CCOC(=O)CC(=O)CSc1nnc2c(n1)[nH]c1ccccc12	162.5%	-13.8%	70.1	18.7%	21.6%	19.8*
CC(=O)CSc1nc2ccccc2s1	57.3%	7.9%	61.4	83.7%	18.0%	24.7*
O=C(COC(=O)c1ccc(Cl)nc1)NCCc1ccc(Cl)cc1	x	14.6%	x	x	-21.8%	x
Cc1ccccc1OCC(=O)N1CCc2ccccc2C1	11.4%	3.9%	18.6	13.8%	-0.9%	14.7
Cc1ccc(-c2nc(C)c(C(=O)O)s2)cc1	129.8%	-2.0%	37.2	277.2%	-0.3%	20.8*
CC(=O)N(C[C@@H](C)C(=O)O)c1c(I)cc(I)c(N)c1I	16.3%[12.8 µM]	x	x	-3.1%[12.8 µM]	x	x
Cc1cc(C)c2c(CN3CCC(C)CC3)cc(=O)oc2c1	22.9%	9.4%	60.8*	0.5%	-3.8%	38.5*
CC1(C)CC(=O)c2cc(OCC(=O)O)ccc2O1	3.7%	10.5%	1.0	22.2%	2.3%	0.6
O=C(CSCc1ccc(Br)cc1)N1CCOCC1	19.7%	-1.6%	64.0*	17.6%	-1.7%	31.3*
O=C(Nc1ccccc1)N1CCN(c2nc3ccccc3s2)CC1	x	u	0.0	u	16.2%	26.7*
CCC(=O)Nc1nnc(/C=C/c2ccc(OC)cc2)s1	30.1%	-1.0%	55.1*	26.2%	10.3%	32.0*
Cc1cc(C)c(C)c(OCC(O)CN2CCN(c3ccccn3)CC2)c1 (stereo unspecified)	0.8%	-5.4%	-2.4	13.6%	-2.1%	-1.9
Cn1nc(C(C)(C)C)cc1C(=O)N1CCCCC1c1cc(C(=O)Nc2ccccc2Cl)no1 (stereo unspecified)	x	x	x	x	25.2%	x
O=C(/C=C/c1ccco1)Nc1nc(-c2ccccc2)cs1	27.0%	u	118.4*	126.9%	-7.1%	86.3*
CC(=O)n1c2ccccc2c2ccccc21	40.8%	u	-3.7	9.1%	14.5%	-3.6
SMILES	Pf growth 96h	HCV inhibitor	Shiga toxin inh	Pf growth 48h	AMA1 RON2 block	CHX counter
COCCCNC(=O)C1CCN(S(=O)(=O)c2c(C)noc2/C=C\c2ccc(OC)cc2)CC1	-10.0%	-5.0%	-15.3	u	-10.1%	-1.6
CCOC(=S)NC(=O)c1sc2ccccc2c1Cl	u	10.9%	26.6	41.8%	43.0%	32.3*
CC(=O)c1c(C)[nH]c(C(=O)CN2C(=O)NC(CCc3ccccc3)C2=O)c1C (stereo unspecified)	u	-21.7%	-1.7	u	-9.9%	-2.4
Cn1c(=O)c2cc(S(=O)(=O)NC(C(=O)NC3CCCCC3)c3ccccc3)ccc2n(C)c1=O (stereo unspecified)	-9.8%	2.9%	-12.8	x	1.2%	-6.2
COc1ccc(OC)c(S(=O)(=O)N/N=C\c2ccc3c(c2)OCO3)c1	-31.2%	-2.1%	72.9*	61.0%	-7.6%	44.4*
CC(CC(c1ccccc1)N1CCc2ccccc2C1)=NO (stereo unspecified)	x	x	x	x	-3.8%	x
OCCNc1nc(Nc2cccc(O)c2)nc2ccccc12	0.104µM*	-13.9%	13.5	2.33µM*	-17.0%	-2.9
NC(=S)N/N=C/c1ccc(C(F)(F)F)cc1	37.4%	-7.3%	9.5	1.2%	66.4%	6.7
CCOC(=O)C1(Cc2ccc(OC)cc2)CCN(C(=O)CCc2cnccn2)CC1	-2.7%	-7.5%	35.6	-14.2%	-11.0%	13.6*
O=C(Nc1ccncc1)c1ccccc1Cl	u	-0.4%	37.1*	35.4%	11.9%	13.0
CCCC[C@]12Cc3cc(OC)c(OC)cc3C(O1)C1=C(O2)C(=O)c2ccccc2C1=O	26.3%[5.75 µM]	x	i	1.35µM*	x	-1.8
CC(=O)NCCCc1nc2ccccc2n1Cc1ccccc1F	-7.3%	5.3%	50.0	5.4%	-1.0%	-0.7
COc1ccc([C@H]2CC(=O)C[C@@H](CCn3cc(CCc4ccccc4)nn3)O2)cc1	x	x	x	x	0.0%	x
Nc1ccc2oc(C3CCCCC3)nc2c1	u	-6.0%	96.5*	91.4%	-2.9%	55.0*
O=C(Cc1ccc(Cl)cc1)SCc1ccccc1	58.0%	6.1%	x	21.7%	138.2%	x
COC(=O)c1ccccc1OCc1cccc(C)n1	15.6%	u	-13.5	8.2%	0.0%	-2.1
CCOC(=O)c1cc(NC(=O)Nc2cc(C)ccn2)c(C)nc1C	33.7%	-15.7%	38.8*	15.6%	-11.9%	14.3
Fc1cccc(Cl)c1CNCCCSc1ncccn1	13.1µM*	-4.7%	12.3	-10.8%	-4.5%	4.0
COc1ccc2c(c1OC)C(=O)N1c3ccccc3C(=O)N(c3ccccc3F)C21 (stereo unspecified)	11.7µM*	u	-17.2	10.4µM*	0.0%	-5.7
Cc1c(NC(=O)c2cccs2)cccc1[N+](=O)[O-]	0.0%	-1.2%	-4.4	20.3%	-17.0%	2.5
CCC(=O)Nc1nc2ccccc2n1Cc1ccc(C)cc1	0.2%	-27.4%	-13.1	2.94µM*	112.6%	-2.4
CNc1nc(-c2ccccc2)c2sccc2n1	x	x	x	x	47.6%	x
O=C(C1CCCN(S(=O)(=O)c2cccc3nsnc23)C1)N1CC=C(c2ccccc2)CC1 (stereo unspecified)	41.1%	12.6µM*	-4.6	u	-11.7%	-0.7
Cc1c(Cl)ccc2sc(NC(=O)c3ccco3)nc12	206.2%	u	83.3*	195.4%	5.7%	67.0*
